The results in this text go back to PubChem BioAssay AID2315 (National Center for Advancing Translational Sciences (NCATS), 2010).

Values joined by “and” are separate entries in the source; they are usually repeats but may differ in a detail not shown here. Identical values can stand only once. About 27,000 (9.3%) of roughly 290,000 compounds were called active. Many of the other results were omitted from the sample, so actives are more common in it than they were. Unmarked numbers belong to inactive results. Rule as the data show it: active = inhibition mostly above about 28% (no sharp cut-off); inactive = mostly below about 43%.

In general, inhibition refers to the drop in the measured response relative to a control, in per cent.

The assay can be described thus: A qHTS for Small Molecule Inhibitors of Shiga Toxin. Also: 0% is about no effect. The settings on record: Vero cells, Shiga toxin protein synthesis inhibition reporter; at 38.7 µM, active compounds read high. Background: qHTS replaces the single test concentration by a dilution series.
`COc1cc(Cl)ccc1OCc1cc(C(=O)N(C)CCc2c(C)n[nH]c2C)no1`: the inhibition is 18.3%.

As for `COc1ccccc1OCC(=O)OCn1c(SC)nnc(C)c1=O`, the inhibition is 5.34%.

For the compound `CC(C)(C)C(=O)OCc1nc(-c2ccc(O)c(O)c2)cs1`, the inhibition was 27.1%.

For `COc1ccc(CCN(C)C(=O)C23CC4CC(CC(Cl)(C4)C2)C3)cc1OC`, the inhibition is -8.99%.

`CC(C)=C1SC(N2CCN(c3cccc(C)c3)CC2)=NC1=O`: the inhibition is -21.2%.

Regarding `CC(C)C(=O)Nc1c(O)c2ccccc2[nH]c1=O`, the inhibition was 23.1%.

Turning to `O=C(O)/C=C/C(=O)Nc1ccc(F)cc1F`, the inhibition was -11.9%.

`N#Cc1nc(COc2ccc(-c3ccccc3)cc2)oc1NCc1cccnc1`: the inhibition was 56.8%.

As for `CSc1cccc(NC(=O)CSc2ccccc2)c1`, the inhibition was 3.54% (active).

In the case of `COc1cc(NS(=O)(=O)c2ccc(NC(=S)NC(=O)c3ccccc3)cc2)nc(OC)n1`, the inhibition was -2.7%.

In the case of `CC(=O)c1ccc(S(=O)(=O)N2CCC3(CC2)OCCO3)cc1`, the inhibition is -3.96%.

In the case of `C=CCSc1nc2c(c(=O)[nH]c(=O)n2C)n1Cc1ccccc1`, the inhibition was -6.62%.

As to `COc1ccccc1C(=O)Nn1cnnc1`, the inhibition was -6.2%.

With `CC(C)Cc1cc(C(=O)Nc2cc(Br)ccc2O)no1`, the inhibition was 85.5% (active).

As for `CCOC(=O)c1c(-c2ccccc2)csc1NC(=S)NC(=O)c1ccccc1`, the inhibition is -2.96%.

As to `Cc1ccccc1N1CCN(C2CCCN(C(=O)c3cn4c(C)cccc4n3)C2)CC1` (stereo not drawn), the inhibition is -3.16%.

For the compound `COc1cccc(CNS(=O)(=O)c2ccc3c(c2)CC(C)N3C(=O)C2CCC2)c1` (stereo not drawn), the inhibition is -3.12%.

Regarding `Fc1ccc(-c2ccc(CNCc3ccccn3)o2)cc1Cl`, the inhibition was 2.57%.

As to `CC1CCN(S(=O)(=O)c2ccc3c(ccn3CC(=O)O)c2)CC1`, the inhibition was -22.5%.

Turning to `Cc1cccc(N2CCN(Cc3nc(C4CC4)no3)CC2)n1`, the inhibition was 18.6%.

As to `Cc1ccc(N2CCN(C3=NC(=O)/C(=C\c4cccs4)S3)CC2)cc1`, the inhibition is -4.1%.

As to `CCN1C(=S)N[C@@H](CCc2ccccc2)[C@H](C(=O)OC)[C@H]1C`, the inhibition was -2.85% and 15.7%.

`Cc1cccc(N2CCN(C(C)C(=O)N3CCc4ccccc43)CC2)c1C` (stereo not drawn): the inhibition is 12.5%.

With `Cc1ccccc1NC(=O)NCc1ccco1`, the inhibition was 18.7%.

Regarding `Cc1ccc(F)cc1NC(=O)c1ccc2c(c1)OCO2`, the inhibition is 43.8% (active).

In the case of `O=C(c1cc2ccccc2o1)N1CCN(Cc2ccccc2)CC1`, the inhibition is 22.5%.

As to `O=c1ccc(-c2ccc(S(=O)(=O)Nc3ccccc3)o2)n[nH]1`, the inhibition is -5.64%.

On to `O=C(/C=C/c1ccc(Cl)c([N+](=O)[O-])c1)c1ccc(O)cc1`, for which the inhibition was 10.6%.

As for `O=[N+]([O-])c1ccc2oc(-c3cccc(O)c3)nc2c1`, the inhibition was 47.7% (active).

With `Cc1nc(CN(C)C(=O)CC2C(=O)NCCN2Cc2ccc(F)cc2)cs1` (stereo not drawn), the inhibition is -21.9%.

As to `Cc1ccc2nc(-c3ccc(NC(=O)CN(C)S(=O)(=O)c4ccccc4)cc3)sc2c1`, the inhibition is 84.9% (active).

On to `Cc1ccsc1C(=O)N/N=C/c1ccc([N+](=O)[O-])cc1`, for which the inhibition was 64% (active).

`Cc1cccc(N2CCN(C(=O)c3cccc(N4C(=O)C5C6C=CC(C6)C5C4=O)c3)CC2)c1C` (stereo not drawn): the inhibition is -9.11%.

Regarding `COc1ccc(-c2ccc(OC)c(C3C4C=CCC(C)C4C(=O)N3Cc3ccccc3)c2)cc1C` (stereo not drawn), the inhibition was 31.9%.

Regarding `COc1cc(N2CCCC2)c(OC)cc1/C=C(/C#N)c1cccc(Br)c1`, the inhibition was -23.2%.

For `CCN(CC)CCn1cnc2c1c(=O)[nH]c(=O)n2Cc1ccccc1`, the inhibition is -12.7%.

Take `O=C(Cc1cc(=O)[nH][nH]1)N/N=C/c1ccccc1[N+](=O)[O-]`: the inhibition was 13.6%.

As for `N#Cc1ccc(/C=C2\CCn3c2nc2cc(C(=O)O)ccc2c3=O)cc1`, the inhibition was -9.62%.

With `Cc1ccccc1C1=NC(C(F)(F)F)(C(F)(F)F)c2c(n(-c3ccc(F)cc3)c(=O)[nH]c2=O)N1`, the inhibition was 2.62%.

As for `O=C(c1cc(-c2cccs2)on1)N1CCCCC1`, the inhibition is 124% (active).

For the compound `CCn1nc(C(=O)OCC(=O)N2c3ccccc3CC2C)c2ccccc2c1=O` (stereo not drawn), the inhibition is -10.9%.

As for `CC(C)(C)c1ccc(/C=C/C(=O)NCCCn2ccnc2)cc1`, the inhibition was -13.7%.

`CC1CCC(NS(=O)(=O)c2ccc3c(c2)CC(=O)N3)CC1` (stereo not drawn): the inhibition was -4.99%.

On to `COc1ccc2[nH]c3nc(SCC(=O)NC4CC4)nnc3c2c1`, for which the inhibition was -7.63%.

On to `CC(NCc1cccs1)C(=O)Nc1cc(Cl)cc(Cl)c1` (stereo not drawn), for which the inhibition was 24.3%.

Consider `O=C(NNC(=O)c1ccco1)Nc1ccccc1`, for which the inhibition is 8.84%.

Consider `O=C(CCOc1ccccc1)NCc1ccccc1`, for which the inhibition was -3.66%.

Turning to `CCCCNC(=O)C1(O)c2ccccc2NC(=O)N1c1ccc(Cl)cc1` (stereo not drawn), the inhibition was 20.3%.

With `O=C(NNc1ncnc2c1cnn2-c1ccccc1)c1ccco1`, the inhibition is 35.5%.

Regarding `C/C(=N\NC(=O)c1ccccc1F)c1ccccn1`, the inhibition was 61.3% (active).

`O=C(C1CCC1)N1CCN(c2ccccc2)CC1`: the inhibition was -2.3%.

For the compound `CCOc1c2ccc(C(=O)NCc3ccc(OC(F)(F)F)cc3)cc2nn1C`, the inhibition is 29%.

Regarding `Cc1cc(NC(=O)CSc2nc(C(C)C)nc3sc4c(c23)CCC(C)C4)no1` (stereo not drawn), the inhibition is 22.7%.

Regarding `CC(C)CCn1cnc2c1c(=O)n(CC(=O)NC(N)=O)c(=O)n2Cc1ccccc1`, the inhibition was 6.66%.

As for `CC(Cc1cccs1)NC(=O)c1cccc(Cl)c1` (stereo not drawn), the inhibition is 62% (active).

Take `CCOCCCNC(=O)c1ccc(CS(=O)(=O)c2cccc(C(F)(F)F)c2)o1`: the inhibition is 21.3%.

As for `Nc1nonc1C(=O)NCCc1ccccc1`, the inhibition was 66.7% (active).

For the compound `CC(C)(C)NC(=O)NC(=O)COC(=O)Cc1ccc(Cl)cc1Cl`, the inhibition was 16.6%.
